In PubChem BioAssay AID493166 (National Center for Advancing Translational Sciences (NCATS), 2011):
The source made the active and inactive calls. Calls follow the shape of the dose curve; as a rule, active = well fitted curve in the direction sought with a large enough effect; inactive = no such curve, though single readings can be large or run the other way.

test: Retest of LOPAC molecules that induce DNA re-replication in MCF 10A normal breast cells.; conditions: MCF 10A DNA re-replication, Hoechst nuclear intensity, 48 h; series mostly up to 45.1 µM
From the text: NIH Molecular Libraries Probe Production Network [MLPCN] NIH Chemical Genomics Center [NCGC] MLPCN Grant: Fast Track K99 CA136555 Assay Provider: Melvin DePamphilis, NICHD, NIH Assay Overview Eukaryotic cells normally restrict genome duplication to once per cell division. When this process is aberrant, DNA re-replication occurs when cells reinitiate DNA replication before the first round of replication is complete. DNA re-replication induces the DNA damage response, arrests cell proliferation, and triggers apoptosis. The cell cycle components cyclin A, Cdt-1, Cdc6 and geminin are critical regulators of this process and their misregulation results in DNA re-replication in normal and cancer cells. To identify compounds that induce re-replication in normal cells, an image-based assay was used to measure DNA content of nuclei, as detected by the fluorescent DNA binding dye, Hoechst. Cell nuclei were imaged by a fluorescence scanning plate imager and compounds that induce DNA re-replication were identified by the increase of nuclei with elevated fluorescence intensity.
Assay Protocol Summary For screening, 250 cells in 5 uL/well were dispensed into black clear 1536-well plates (Aurora) using a solenoid-based dispenser. Following transfer of 23 nL compound or DMSO vehicle by a pin tool, the plates were incubated 48 hr at 37 C and 5% CO2. After addition of 1 uL/well Hoescht stain, the plates were incubated 40 min at 37 C, 5% CO2 and total intensity of fluorescent objects (nuclei) were enumerated by an Acumen Explorer Ex3 (TTP LabTech) fluorescence scanning plate imager (405 nm excitation, 500-530 nm emission). Keywords: NIH Roadmap, MLPCN, MLI, MLSMR, qHTS, NCGC, DNA replication, cancer

SMILES | Potency
CC(=O)O[C@H]1C(=O)[C@@]2(C)C([C@H](OC(=O)c3ccccc3)[C@]3(O)C[C@H](OC(=O)[C@H](O)[C@@H](NC(=O)c4ccccc4)c4ccccc4)C(C)=C1C3(C)C)[C@]1(OC(C)=O)CO[C@@H]1C[C@@H]2O (stereo not given in full) | 0.0534 µM (active)
O=c1cc(-c2ccccc2)[nH]c2nc(Cl)ccc12 | 5.34 µM (active)
COc1cc2c(cc1O)CC[C@@H]1[C@@H]2CC[C@]2(C)[C@@H](O)CC[C@@H]12 | 4.76 µM (active)
C[C@@H](Oc1ccc(Oc2cnc3ccc(Cl)cc3n2)cc1)C(=O)O | inactive
CCCCCCN(CCCCCC)C(=O)Cc1c(-c2ccc(F)cc2)[nH]c2ccccc12 | inactive
